The entries come from a sample that favours hits as a whole.
Dicer inh: inhibitors of Dicer pre-microRNA processing, primary screen, biochemical, cat-ELCCA, chemiluminescence | cat-ELCCA pre-miR-21 Dicer processing; hits give high values | z-score at 25 µM | hit rate 6% among 47,000; in the data active = z-score above about 3, passing the limit was not always enough;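 note: plate controls were vehicle for no effect and no enzyme for full effect; higher signal means more uncleaved substrate so more Dicer inhibition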
Target sequence (Q9UPY3 whole entry, looked up): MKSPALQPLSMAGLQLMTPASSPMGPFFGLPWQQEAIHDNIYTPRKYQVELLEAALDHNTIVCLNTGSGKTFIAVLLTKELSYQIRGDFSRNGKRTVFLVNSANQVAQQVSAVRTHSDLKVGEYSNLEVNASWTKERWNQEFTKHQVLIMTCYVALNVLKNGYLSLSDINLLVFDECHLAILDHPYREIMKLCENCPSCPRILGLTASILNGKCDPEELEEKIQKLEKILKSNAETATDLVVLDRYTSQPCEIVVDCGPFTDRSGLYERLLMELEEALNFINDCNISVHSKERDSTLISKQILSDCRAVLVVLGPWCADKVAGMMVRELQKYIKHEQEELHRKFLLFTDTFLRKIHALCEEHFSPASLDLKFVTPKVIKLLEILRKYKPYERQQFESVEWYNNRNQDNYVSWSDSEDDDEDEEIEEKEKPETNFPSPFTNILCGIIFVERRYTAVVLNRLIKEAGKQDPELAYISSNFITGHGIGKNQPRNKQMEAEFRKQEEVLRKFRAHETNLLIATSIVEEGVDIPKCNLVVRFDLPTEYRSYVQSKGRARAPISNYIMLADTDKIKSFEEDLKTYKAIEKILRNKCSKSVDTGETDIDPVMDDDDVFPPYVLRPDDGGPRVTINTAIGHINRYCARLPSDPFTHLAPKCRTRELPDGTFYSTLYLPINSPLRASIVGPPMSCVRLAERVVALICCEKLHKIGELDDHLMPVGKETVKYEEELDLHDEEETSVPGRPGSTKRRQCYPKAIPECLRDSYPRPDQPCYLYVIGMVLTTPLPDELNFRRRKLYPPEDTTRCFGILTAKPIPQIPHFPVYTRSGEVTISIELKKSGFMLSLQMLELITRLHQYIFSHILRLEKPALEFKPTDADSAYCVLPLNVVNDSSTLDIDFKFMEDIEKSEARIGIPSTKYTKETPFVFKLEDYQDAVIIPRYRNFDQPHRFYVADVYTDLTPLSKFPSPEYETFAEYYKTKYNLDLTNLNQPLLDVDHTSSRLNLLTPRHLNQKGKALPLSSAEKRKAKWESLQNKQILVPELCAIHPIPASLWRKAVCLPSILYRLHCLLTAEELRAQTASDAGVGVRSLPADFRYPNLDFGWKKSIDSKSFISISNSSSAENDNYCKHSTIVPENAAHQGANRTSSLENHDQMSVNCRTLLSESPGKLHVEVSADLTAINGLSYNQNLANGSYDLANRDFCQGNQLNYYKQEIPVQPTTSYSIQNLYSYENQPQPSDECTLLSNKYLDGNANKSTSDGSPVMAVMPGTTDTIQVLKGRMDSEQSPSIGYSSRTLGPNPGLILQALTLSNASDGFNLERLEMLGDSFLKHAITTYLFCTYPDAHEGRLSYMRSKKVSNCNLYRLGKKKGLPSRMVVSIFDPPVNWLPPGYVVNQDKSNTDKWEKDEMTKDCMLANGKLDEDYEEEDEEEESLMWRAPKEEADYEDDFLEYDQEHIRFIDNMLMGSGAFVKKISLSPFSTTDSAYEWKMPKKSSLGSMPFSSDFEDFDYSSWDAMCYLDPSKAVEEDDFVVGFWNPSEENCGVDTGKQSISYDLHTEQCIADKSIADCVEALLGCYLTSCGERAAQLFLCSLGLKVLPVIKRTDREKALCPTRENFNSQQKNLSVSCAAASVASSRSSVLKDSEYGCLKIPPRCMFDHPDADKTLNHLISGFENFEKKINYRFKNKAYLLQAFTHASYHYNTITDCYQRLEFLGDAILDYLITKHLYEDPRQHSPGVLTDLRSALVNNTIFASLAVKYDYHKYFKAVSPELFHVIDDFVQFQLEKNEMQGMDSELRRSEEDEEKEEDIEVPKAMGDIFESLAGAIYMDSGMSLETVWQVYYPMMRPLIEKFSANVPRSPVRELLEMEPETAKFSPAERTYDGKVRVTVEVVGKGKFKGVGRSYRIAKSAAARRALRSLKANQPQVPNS
* hit, by the source's call.

SMILES	Dicer inh
Cc1ccc(C2CC(=O)C(C)C(c3ccc(C)cc3)N2)cc1 (centres undefined)	1.9
c1ccc(-c2nc3c4c5c(sc4ncn3n2)CCCC5)nc1	-0.62
COC(=O)C1=C(N)Oc2ccccc2C1C(C#N)C#N (centres undefined)	-0.77
C/C(=N\NC(=S)Nc1ccc(F)cc1)c1ccco1	0.88
Cc1c(C)c(C)c(S(=O)(=O)Oc2cccnc2)c(C)c1C	3.8*
Cc1ccc2oc(=O)n(Cc3ccc(F)cc3)c2c1	0.33
CCc1nc(SCC(N)=O)n[nH]1	-1.1
Cc1ccc(OCCSc2nc3ncnc(N)c3[nH]2)c(C(C)C)c1	3.6*
O=S(=O)(Nc1ccc2c(c1)OCCO2)c1ccc(-c2ccccn2)s1	-0.04
CC(C)(C)c1ccc(Cn2c(CCCO)nc3ccccc32)cc1	1.1
Nc1ccc(Cc2nc3ccccc3[nH]2)cc1	1.3
C=CCn1c(SCc2n[nH]c(=S)n2C)nnc1-c1ccccc1	-0.49
C(=N\Nc1nc2ccccc2s1)/c1cccs1	-0.23
Cn1nccc1NS(=O)(=O)c1ccc(C(C)(C)C)cc1	-0.85
CCN(CC)C(=O)c1cc2sccc2s1	3.1*
N#Cc1c(-c2ccc(F)cc2)c2c([nH]c1=O)-c1ccccc1SC2	3.5*
COc1ccc(-c2c(C)oc3cc(OC(C)C(=O)O)ccc3c2=O)cc1OC (centres undefined)	1.3
Cn1c(-c2ccc(Cl)cc2)cnc1NCc1ccccc1F	3.2*
CCOC(=O)c1c(Cl)c(C(C)(C)C)nc(Sc2ccccn2)c1C#N	2
COc1ccc(C2C3C(=O)N(c4ccc(F)cc4)C(=O)C3ON2c2ccccc2)cc1 (centres undefined)	0.49
Cc1ccc(N2C(=O)C3C4C=CC(C4)C3C2=O)nc1 (centres undefined)	-0.27
Cc1cc2nc(-c3ccc(NC(=O)c4ccc([N+](=O)[O-])o4)cc3)oc2cc1C	-0.13
CCCCCCCNC(=O)Cn1cnc2c1c(=O)n(C)c(=O)n2C	4*
CSc1nc2c(c(=O)n1C)C1(CCCCC1)Cc1ccccc1-2	-0.36
CCc1sc(C(C)(C)C)cc1NC(=O)c1ccccc1	-1.2
SMILES	Dicer inh
Cc1oc(C(C)(C)C)cc1C(=O)Nc1ccc(N(C)C)cc1	3
NC(=O)CSc1nnc2ccccn12	0.34
COc1ccc(C2CC(=O)C3=C(C2)Nc2ccccc2NC3c2ccc(OC)cc2OC)cc1 (centres undefined)	3*
CC1(C)S[C@H](CNC(=O)Cc2ccccc2)N[C@H]1C(=O)O	4*
O=c1c2ccccc2oc2cc(O)ccc12	0.39
Cc1ccc(=O)n(Cc2ccc([N+](=O)[O-])cc2)n1	-0.67
CC1CCN(/C(=N/S(=O)(=O)c2ccc(-n3nc(C(F)(F)F)cc3-c3cccs3)cc2)NN)CC1	0.32
COc1cc(OC)cc(-c2nc3n(n2)C(c2ccccc2)C2=C(CCCC2=O)N3)c1 (centres undefined)	2.4
CC1=C(C(=O)OC2CCCC2)C(c2ccc(Br)cc2)C2=C(CC(C)(C)CC2=O)N1 (centres undefined)	-0.64
C=CCSC1=C(C#N)C(c2ccccc2C)C(C(=O)OC)C(=O)N1 (centres undefined)	1
Cc1cc(=O)[nH]c(SCC(=O)C(C)(C)C)n1	0.9
Cc1cccc2nc(CSc3nnnn3-c3ccccc3)cn12	6.5*
Cc1cccc(C(=O)Nc2nc3ccc(C)cc3c(=O)[nH]2)c1	-1.5
O=S(=O)(c1ccc(Cl)cc1)N(CCc1ccccn1)c1ccccc1	-1.3
C=CCn1c(Sc2ncc(C(=O)OC)cc2[N+](=O)[O-])n[nH]c1=O	-0.67
N#CC(=C1SCCCCS1)S(=O)(=O)c1ccc(Cl)cc1	0.36
CC1=C(C#N)C(c2cccc(F)c2)C2=C(CCCC2=O)N1 (centres undefined)	4.7*
COc1ccc(C2=NN3C(C2)c2ccccc2OC3c2ccncc2)cc1 (centres undefined)	2.1
OCCN(CCO)c1ncnc2c1sc1nc(N3CCOCC3)c3c(c12)CCCC3	-0.37
COC(=O)c1cc(OC)c(OC)cc1N1C(=O)CC(c2cc(OC)c(OC)c(OC)c2)CC1=O	1.8
COc1ccc(CCN2C(=O)C(C)SC2c2cccnc2)cc1 (centres undefined)	4.2*
O=C(Cn1nnc2sc3c(c2c1=O)CCCC3)Nc1ccc(Br)cc1	1.3
CN(C)c1ccc(C=C2C(=O)N(c3ccccc3)C(=O)N(c3ccccc3)C2=O)cc1	1.6
O=S(=O)(Nc1ncccn1)c1ccc(F)cc1	-1.4
COc1ccc(-c2nc3ccccc3o2)cc1N	4.3*
SMILES	Dicer inh
CCOc1cc(C2C(C(=O)OCc3ccc(OC)cc3)=C(C)NC3=C2C(=O)CCC3)cc(Cl)c1O (centres undefined)	2.5
COc1cc(/C=N/N)cc(OC)c1OC	-0.83
Cc1onc(-c2ccccc2)c1C(=O)NCCNC(=O)c1c(-c2ccccc2)noc1C	1.2
COC(=O)C1=C(C)NC2=C(C(=O)CC(C)(C)C2)C1c1cccc(F)c1 (centres undefined)	-0.96
O=C1c2ccccc2C(=O)C1c1ccc2ccccc2n1	0.48
O=c1ccn(-c2ccc(Cl)cc2)nc1-c1ccnc(-c2ccccc2)n1	0.59
COc1cc(C(F)(F)F)c(C(=O)Nc2c(C)cccc2C)cn1	-0.66
COc1ccc(-c2cc(-c3ccccc3O)[nH]n2)cc1OC	5*
COc1ccc(OCCn2cc(C(=O)C(C)(C)C)c3ccccc32)cc1	0.39
Nc1cc(Cl)ccc1C(=O)N1CCSCC1	-0.56
CCOC(=O)N1CCC(N2CCN(S(=O)(=O)c3ccc(OC)cc3)CC2)CC1	0.1
CCCOc1ccc(N2C(=O)CC(SCCN)C2=O)cc1 (centres undefined)	-0.11
CCOc1cc(C2C(C(=O)OCCc3ccccc3)=C(C)NC3=C2C(=O)CC(C)(C)C3)ccc1O (centres undefined)	0.7
COc1cccc(C2CC(=O)Nc3nc(N)[nH]c(=O)c32)c1OC (centres undefined)	-1.1
Cc1ccccc1NC(=S)NNC(=O)c1ccccc1Cl	0.06
Cc1ccc(S(=O)(=O)NCCCCCC(=O)O)cc1	-0.2
Cc1ccn2c(-c3csc(Nc4ccc(O)cc4)n3)c(C)nc2c1	7.1*
CCOC(=O)N1CCc2c(sc3c2C(=O)NC(c2ccc(OCC)cc2)N3)C1 (centres undefined)	-3.9
CN1CCN(CC(O)Cn2c(N3CCOCC3)nc3c2c(=O)n(C)c(=O)n3C)CC1 (centres undefined)	-1.6
NC(=O)c1cc([N+](=O)[O-])cc2c1-c1ccc([N+](=O)[O-])cc1/C2=N\O	0.67
Cc1nnsc1-c1onc(C)c1-c1nc(-c2ccc([N+](=O)[O-])s2)no1	-1.4
CC(C)(C)SC(=S)SCC(=O)c1ccc(Cl)c(Cl)c1	-2.5
CCOC(=O)c1c(C)n(-c2ccc(Br)cc2)c2ccc(O)cc12	-0.48
CCOC(=O)c1c(NC(=O)c2ccncc2)sc2c1CCC2	3
O=c1c2c(n3cnnc3n1CCc1ccccc1)-c1ccccc1CC21CCCCC1	-0.8
O=C(c1cc2n(n1)C(C(F)(F)F)CC(c1ccc(F)cc1)N2)N1CCCCC1 (centres undefined)	0.84
O=C1CC(c2cccs2)CC2=C1C(c1ccc(Cl)c(F)c1)Nc1ccccc1N2 (centres undefined)	4.2*

Screens as filed in PubChem BioAssay.
